# Inconclusive results are not listed. Activity calls are given as the source filed them. The calls were made as follows, unless noted: active = hit-call score of the fitted dose curve at least 0.9, where 1 is the maximum; inconclusive = response in the unintended direction; inactive = score below 0.9.
# Legend:
# [1] = BSK_SAg_Proliferation: Cell Proliferation Assessment in the BioMAP Diversity Plus: SAg Assay (AID 2283095; active = hit-call score of the fitted dose curve at least 0.9, where 1 is the maximum; inactive = score below 0.9;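 also: relative cell number as total protein by SRB absorbance in sub-confluent culture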); details: primary human HUVEC with PBMC
# Procedure, shortened: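 HUVEC/PBMC co-culture, 96-well. TCA-fixed (10%), 0.1% SRB stain, A560 at 96 h. Protein content used as viability readout; bidirectional fitting vs DMSO control.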
# [2] = BSK_SAg_SRB: Viability Assessment in the BioMAP Diversity Plus: SAg Assay (AID 2283096; active = hit-call score of the fitted dose curve at least 0.9, where 1 is the maximum; inactive = score below 0.9;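 also: cells read one day after compound addition; hits may be either gain or loss of signal compared with DMSO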); details: primary human HUVEC with PBMC
# Procedure, shortened: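 Compounds were added to a human vascular co-culture of umbilical vein endothelium and PBMC. After 24 h, parallel cultures were fixed with 10% TCA, stained with 0.1% sulforhodamine B and read at 560 nm. Gain or loss of signal was fitted relative to DMSO.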
# [3] = target: human CYP1A2, CYP1A2 (gene 1544) (UniProt P05177); experiment: NVS_ADME_hCYP1A2: NovaScreen (NVS) CYP450-related Enzyme Activity (ADME) Assay for human CYP1A2 (AID 2283102);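 also: potency for inhibition since loss of fluorescence marks reduced CYP1A2 activity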
# Procedure, shortened: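 Fluorescence-intensity enzyme activity read-out, taken 0.5 h post-dosing, using insect-cell-derived recombinant CYP1A2 and specific fluorescent substrate. Acetonitrile served as negative control/baseline. Single-concentration duplicate screen at 10 uM, then concentration-response follow-up.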
# [4] = target: human CYP2D6, CYP2D6 (gene 1565) (UniProt P10635); experiment: NVS_ADME_hCYP2D6: NovaScreen (NVS) CYP450-related Enzyme Activity (ADME) Assay for human CYP2D6 (AID 2283107)
# Procedure, shortened: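 Fluorescence intensity read 1 h post-dosing; insect-cell-expressed recombinant protein with fluorogenic substrate, no cells. Activity is scored as signal loss relative to acetonitrile baseline, first at a single 10 uM concentration in duplicate, then as concentration series for confirmed actives.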
# [5] = target: human CYP2C9, CYP2C9 (gene 1559) (UniProt P11712); experiment: NVS_ADME_hCYP2C9: NovaScreen (NVS) CYP450-related Enzyme Activity (ADME) Assay for human CYP2C9 (AID 2283108)
# Procedure, shortened: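 Recombinant human CYP2C9 expressed in SF9 cells, fluorogenic substrate, fluorescence read 0.75 h after dosing. Chemicals first run in duplicate at 10 uM, with actives followed in concentration series; loss of signal versus acetonitrile baseline.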
# [6] = target: Cytochrome P450 3A4 (Homo sapiens) (UniProt P08684); experiment: NVS_ADME_hCYP3A4: NovaScreen (NVS) CYP450-related Enzyme Activity (ADME) Assay for human CYP3A4 (AID 2283110)
# Procedure, shortened: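 Recombinant CYP3A4 from insect cells, fluorescence enzyme read-out, 0.33 h after chemical addition. Acetonitrile = negative control/baseline. Primary HTS: 10 uM in duplicate; actives re-tested in concentration series.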
# [7] = target: Cytochrome P450 2C19 (Homo sapiens) (UniProt P33261); experiment: NVS_ADME_hCYP2C19: NovaScreen (NVS) CYP450-related Enzyme Activity (ADME) Assay for human CYP2C19 (AID 2283113);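 as to AC50: potency for inhibition seen as loss of fluorescent signal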
# Procedure, shortened: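 Recombinant insect-cell-expressed enzyme, fluorescent substrate, 1 h after chemical addition, fluorescence intensity. Baseline = acetonitrile vehicle; activity scored as signal loss. Primary HTS single concentration 10 uM, duplicate; actives retested in concentration series.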
# [8] = target: human Acid Phosphatase 1 (ACP1), ACP1 (gene 52) (UniProt P24666); experiment: NVS_ENZ_hACP1: NovaScreen (NVS) Enzymatic Assay for human Acid Phosphatase 1 (ACP1) (AID 2283136)
# Procedure, shortened: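 Cell-free fluorescence read-out of phosphatase activity, substrate and product separated by mobility shift, taken 1.5 h after compound addition; protein produced in Sf9. Single 25 uM duplicate screen, followed by concentration series for actives, scored as signal loss relative to DMSO.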
# [9] = target: human AKT serine/threonine Kinase 1 (AKT1), AKT1 (gene 207) (UniProt P31749); experiment: NVS_ENZ_hAKT1: NovaScreen (NVS) Enzymatic Assay for human AKT serine/threonine Kinase 1 (AKT1) (AID 2283138)
# Procedure, shortened: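 Fluorescence and mobility-shift readout of kinase activity, taken 1 h post-dosing in a cell-free format with recombinant protein. Primary screen at 25 uM in duplicate; hits (e.g. 30% inhibition) retested in concentration series topping at 50 uM.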
# [10] = target: human Caspase 8 (CASP8), CASP8 (gene 841) (UniProt Q14790); experiment: NVS_ENZ_hCASP8: NovaScreen (NVS) Enzymatic Assay for human Caspase 8 (CASP8) (AID 2283146)
# Procedure, shortened: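 The primary screen tested compounds in duplicate at a single 25 uM concentration, with actives followed up in concentration series. Activity of recombinant (E. coli) protease was measured by fluorescence 1 h post-dose, as signal loss against DMSO.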
# [11] = target: human CYP19A1, CYP19A1 (gene 1588) (UniProt P11511); experiment: NVS_ADME_hCYP19A1: NovaScreen (NVS) CYP450-related Enzyme Activity (ADME) Assay for human CYP19A1 (AID 2283098);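 also: potency for inhibitors seen as loss of fluorescent enzyme signal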
# Procedure, shortened: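 Fluorescence intensity read-out; activity taken as signal loss relative to acetonitrile vehicle. Extracted enzyme, specific substrate, no cells, 0.5 h exposure. Duplicate single-point screen at 10 uM, then concentration–response follow-up for actives.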
# [12] = target: human Caspase 4 (CASP4), CASP4 (gene 837) (UniProt P49662); experiment: NVS_ENZ_hCASP4: NovaScreen (NVS) Enzymatic Assay for human Caspase 4 (CASP4) (AID 2283143)
# Procedure, shortened: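 Compounds were first tested in duplicate at 25 uM, and hits were titrated singly to a 50 uM maximum. Recombinant protease from E. coli was read by fluorescence 2 h post-dose, and activity loss was fitted against the DMSO baseline.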
# [13] = target: human Casein Kinase 1-delta (CK1D), CSNK1D (gene 1453) (UniProt P48730); experiment: NVS_ENZ_hCK1D: NovaScreen (NVS) Enzymatic Assay for human Casein Kinase 1-delta (CK1D) (AID 2283148)
# Procedure, shortened: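 Recombinant human CK1-delta, cell-free; fluorescent substrate with electrophoretic mobility-shift separation of product, read 1 h after dosing. Single 25 uM duplicate screen, then concentration-response up to 50 uM; loss of signal vs DMSO.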
# [14] = target: human CYP1A1, CYP1A1 (gene 1543) (UniProt P04798); experiment: NVS_ADME_hCYP1A1: NovaScreen (NVS) CYP450-related Enzyme Activity (ADME) Assay for human CYP1A1 (AID 2283100)
# Procedure, shortened: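 Read-out: fluorescence intensity from enzymatic turnover of substrate by recombinant CYP1A1, loss of signal indicating inhibition. Incubation 1 h post-dose. Primary single-point 10 uM in duplicate; actives rerun singly with top concentration 20 uM.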
# CDK2 (gene 1017) = CDK2 (gene 1017) (UniProt P24941); experiment: NVS_ENZ_hCDK2: NovaScreen (NVS) Enzymatic Assay for human Cyclin-Cependent Kinase 2 (CDK2) (AID 2283144)
# Procedure, shortened: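 Compounds screened in duplicate at 25 uM, then in singleton concentration-response to a maximum of 50 uM, against recombinant CDK2; kinase activity read 1 hr after dosing by fluorescence with mobility-shift separation of substrate and product.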
# [15] = target: human Caspase 5 (CASP5), CASP5 (gene 838) (UniProt P51878); experiment: NVS_ENZ_hCASP5: NovaScreen (NVS) Enzymatic Assay for human Caspase 5 (CASP5) (AID 2283137)
# Procedure, shortened: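 Fluorescent substrate readout of CASP5 activity (loss-of-signal), measured 2 h post-dose. Protein expressed in E. coli. Primary screen duplicate at 25 uM; actives meeting threshold (e.g., 30% inhibition) rerun singleton, max 50 uM.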
# [16] = target: human CYP2B6, CYP2B6 (gene 1555) (UniProt P20813); experiment: NVS_ADME_hCYP2B6: NovaScreen (NVS) CYP450-related Enzyme Activity (ADME) Assay for human CYP2B6 (AID 2283101)
# Procedure, shortened: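 Recombinant human CYP2B6 with fluorogenic substrate, read by fluorescence intensity 1 h after dosing. Primary screen in duplicate at 10 uM, actives followed in concentration series; signal loss relative to acetonitrile control.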
# [17] = target: human Beta-secretase (BACE), BACE1 (gene 23621) (UniProt P56817); experiment: NVS_ENZ_hBACE: NovaScreen (NVS) Enzymatic Assay for human Beta-secretase (BACE) (AID 2283140);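 also: hits are inhibitors that reduce fluorescent substrate signal versus DMSO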
# Procedure, shortened: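 SF9-expressed enzyme, cell-free; fluorescent substrate readout after 1 h. Screened at 25 uM single concentration, duplicate; hits retested in concentration series. Activity relative to DMSO baseline, loss-of-signal.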
# Sequence of human CYP1A2, CYP1A2 (gene 1544) (P05177 whole entry, looked up): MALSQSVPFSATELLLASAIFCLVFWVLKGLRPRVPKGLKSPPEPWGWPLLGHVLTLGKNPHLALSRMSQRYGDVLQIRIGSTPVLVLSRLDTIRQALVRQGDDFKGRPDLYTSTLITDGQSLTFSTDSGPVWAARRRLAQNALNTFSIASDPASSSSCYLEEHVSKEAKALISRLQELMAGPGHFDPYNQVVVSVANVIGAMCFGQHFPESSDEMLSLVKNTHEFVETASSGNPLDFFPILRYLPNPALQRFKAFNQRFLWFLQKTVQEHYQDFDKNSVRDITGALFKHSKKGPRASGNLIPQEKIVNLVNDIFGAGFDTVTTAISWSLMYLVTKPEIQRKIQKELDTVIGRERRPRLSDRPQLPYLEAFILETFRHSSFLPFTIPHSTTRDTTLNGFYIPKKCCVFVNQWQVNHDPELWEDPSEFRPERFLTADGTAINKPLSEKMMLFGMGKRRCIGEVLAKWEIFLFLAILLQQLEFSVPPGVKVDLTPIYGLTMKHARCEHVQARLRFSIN
# Sequence of human Caspase 4 (CASP4), CASP4 (gene 837) (P49662 whole entry, looked up): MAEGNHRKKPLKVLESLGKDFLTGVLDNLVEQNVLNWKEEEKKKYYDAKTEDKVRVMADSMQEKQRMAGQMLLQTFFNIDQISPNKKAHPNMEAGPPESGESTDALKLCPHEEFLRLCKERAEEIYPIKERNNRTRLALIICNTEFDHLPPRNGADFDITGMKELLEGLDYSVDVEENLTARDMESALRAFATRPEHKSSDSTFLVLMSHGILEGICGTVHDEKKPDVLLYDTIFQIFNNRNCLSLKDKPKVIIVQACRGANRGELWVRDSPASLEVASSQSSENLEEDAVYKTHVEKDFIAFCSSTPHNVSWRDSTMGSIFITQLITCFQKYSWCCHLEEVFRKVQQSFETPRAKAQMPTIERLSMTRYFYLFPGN
# Sequence of human CYP1A1, CYP1A1 (gene 1543) (P04798 whole entry, looked up): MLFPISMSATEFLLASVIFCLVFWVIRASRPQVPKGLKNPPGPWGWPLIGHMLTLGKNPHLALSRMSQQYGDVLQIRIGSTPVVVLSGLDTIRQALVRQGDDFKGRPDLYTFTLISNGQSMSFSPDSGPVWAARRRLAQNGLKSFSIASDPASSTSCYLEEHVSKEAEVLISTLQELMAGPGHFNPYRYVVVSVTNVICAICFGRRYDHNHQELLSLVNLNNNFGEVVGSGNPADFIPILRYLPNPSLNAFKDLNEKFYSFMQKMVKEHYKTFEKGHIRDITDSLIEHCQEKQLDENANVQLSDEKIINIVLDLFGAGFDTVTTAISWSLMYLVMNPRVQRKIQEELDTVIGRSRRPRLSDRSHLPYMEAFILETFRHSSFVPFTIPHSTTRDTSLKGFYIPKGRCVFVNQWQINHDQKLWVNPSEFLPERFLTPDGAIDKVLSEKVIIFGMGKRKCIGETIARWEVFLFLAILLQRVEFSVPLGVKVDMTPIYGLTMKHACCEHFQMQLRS
# Sequence of Cytochrome P450 3A4 (Homo sapiens) (P08684 whole entry, looked up): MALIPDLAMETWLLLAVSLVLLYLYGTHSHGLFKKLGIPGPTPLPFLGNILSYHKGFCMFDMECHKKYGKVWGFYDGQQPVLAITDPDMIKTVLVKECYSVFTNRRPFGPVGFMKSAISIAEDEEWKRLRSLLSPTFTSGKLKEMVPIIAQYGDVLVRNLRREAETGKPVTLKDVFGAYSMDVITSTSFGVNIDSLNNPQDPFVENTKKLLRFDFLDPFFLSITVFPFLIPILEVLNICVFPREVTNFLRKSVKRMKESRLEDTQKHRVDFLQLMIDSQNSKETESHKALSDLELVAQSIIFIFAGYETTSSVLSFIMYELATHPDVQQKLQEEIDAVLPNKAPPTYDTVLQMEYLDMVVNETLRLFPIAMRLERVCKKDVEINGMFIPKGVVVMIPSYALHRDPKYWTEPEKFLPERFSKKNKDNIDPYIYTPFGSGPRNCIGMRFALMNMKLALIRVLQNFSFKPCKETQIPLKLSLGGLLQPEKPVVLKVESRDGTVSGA
# Sequence of human CYP2C9, CYP2C9 (gene 1559) (P11712 whole entry, looked up): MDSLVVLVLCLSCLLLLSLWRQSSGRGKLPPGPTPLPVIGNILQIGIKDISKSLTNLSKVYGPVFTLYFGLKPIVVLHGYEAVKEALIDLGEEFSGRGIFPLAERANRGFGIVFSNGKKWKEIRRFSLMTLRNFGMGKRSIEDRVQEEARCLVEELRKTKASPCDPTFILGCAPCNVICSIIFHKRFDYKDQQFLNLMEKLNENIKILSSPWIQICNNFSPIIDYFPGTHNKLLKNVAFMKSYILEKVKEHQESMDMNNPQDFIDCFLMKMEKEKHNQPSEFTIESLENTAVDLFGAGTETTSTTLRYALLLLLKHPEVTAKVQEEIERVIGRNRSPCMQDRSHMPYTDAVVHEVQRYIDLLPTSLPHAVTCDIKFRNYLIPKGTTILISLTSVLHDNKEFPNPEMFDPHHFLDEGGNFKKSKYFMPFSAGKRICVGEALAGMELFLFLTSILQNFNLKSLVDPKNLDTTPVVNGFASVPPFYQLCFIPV
# Sequence of human Caspase 5 (CASP5), CASP5 (gene 838) (P51878 whole entry, looked up): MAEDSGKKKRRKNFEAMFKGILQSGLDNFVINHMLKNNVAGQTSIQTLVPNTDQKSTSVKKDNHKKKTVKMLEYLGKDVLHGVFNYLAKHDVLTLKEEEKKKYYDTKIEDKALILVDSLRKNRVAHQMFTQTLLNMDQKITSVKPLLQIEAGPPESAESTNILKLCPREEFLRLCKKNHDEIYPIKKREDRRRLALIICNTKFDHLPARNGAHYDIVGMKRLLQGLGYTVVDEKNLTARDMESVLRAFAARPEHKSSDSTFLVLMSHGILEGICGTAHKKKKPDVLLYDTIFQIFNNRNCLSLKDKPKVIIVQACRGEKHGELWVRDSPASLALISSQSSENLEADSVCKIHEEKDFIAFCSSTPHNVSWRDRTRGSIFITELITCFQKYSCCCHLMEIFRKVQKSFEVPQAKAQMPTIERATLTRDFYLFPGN
# Sequence of human Acid Phosphatase 1 (ACP1), ACP1 (gene 52) (P24666 whole entry, looked up): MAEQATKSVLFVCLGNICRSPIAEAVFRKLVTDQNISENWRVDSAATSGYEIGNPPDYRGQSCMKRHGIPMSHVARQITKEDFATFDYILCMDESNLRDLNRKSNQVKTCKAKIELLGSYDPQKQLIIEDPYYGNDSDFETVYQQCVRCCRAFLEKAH
# Sequence of human AKT serine/threonine Kinase 1 (AKT1), AKT1 (gene 207) (P31749 whole entry, looked up): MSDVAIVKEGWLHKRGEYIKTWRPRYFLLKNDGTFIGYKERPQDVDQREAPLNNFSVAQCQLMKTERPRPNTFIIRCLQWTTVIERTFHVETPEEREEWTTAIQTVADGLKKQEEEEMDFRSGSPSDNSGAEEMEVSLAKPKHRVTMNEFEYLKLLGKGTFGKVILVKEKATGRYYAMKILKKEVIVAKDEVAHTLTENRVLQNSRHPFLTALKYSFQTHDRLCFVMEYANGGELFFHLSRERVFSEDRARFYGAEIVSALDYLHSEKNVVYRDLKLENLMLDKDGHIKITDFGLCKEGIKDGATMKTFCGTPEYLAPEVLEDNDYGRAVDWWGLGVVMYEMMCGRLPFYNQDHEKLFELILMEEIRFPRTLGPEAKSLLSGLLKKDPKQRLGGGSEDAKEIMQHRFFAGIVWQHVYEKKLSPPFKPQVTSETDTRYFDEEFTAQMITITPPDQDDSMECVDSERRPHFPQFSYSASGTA
# Sequence of human CYP2D6, CYP2D6 (gene 1565) (P10635 whole entry, looked up): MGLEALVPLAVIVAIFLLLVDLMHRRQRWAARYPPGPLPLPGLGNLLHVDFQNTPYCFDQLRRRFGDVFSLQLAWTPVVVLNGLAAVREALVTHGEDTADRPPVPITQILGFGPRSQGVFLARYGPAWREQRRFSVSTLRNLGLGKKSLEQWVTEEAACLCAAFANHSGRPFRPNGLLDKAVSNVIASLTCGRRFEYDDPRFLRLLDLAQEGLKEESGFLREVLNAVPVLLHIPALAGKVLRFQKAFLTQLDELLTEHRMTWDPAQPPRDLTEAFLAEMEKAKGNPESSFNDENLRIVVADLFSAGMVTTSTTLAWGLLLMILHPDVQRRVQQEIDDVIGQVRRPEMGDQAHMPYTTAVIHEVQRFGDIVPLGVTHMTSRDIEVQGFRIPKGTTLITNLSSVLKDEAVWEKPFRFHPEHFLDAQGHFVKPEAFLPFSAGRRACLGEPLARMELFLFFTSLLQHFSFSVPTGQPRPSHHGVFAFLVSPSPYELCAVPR
# Sequence of human CYP19A1, CYP19A1 (gene 1588) (P11511 whole entry, looked up): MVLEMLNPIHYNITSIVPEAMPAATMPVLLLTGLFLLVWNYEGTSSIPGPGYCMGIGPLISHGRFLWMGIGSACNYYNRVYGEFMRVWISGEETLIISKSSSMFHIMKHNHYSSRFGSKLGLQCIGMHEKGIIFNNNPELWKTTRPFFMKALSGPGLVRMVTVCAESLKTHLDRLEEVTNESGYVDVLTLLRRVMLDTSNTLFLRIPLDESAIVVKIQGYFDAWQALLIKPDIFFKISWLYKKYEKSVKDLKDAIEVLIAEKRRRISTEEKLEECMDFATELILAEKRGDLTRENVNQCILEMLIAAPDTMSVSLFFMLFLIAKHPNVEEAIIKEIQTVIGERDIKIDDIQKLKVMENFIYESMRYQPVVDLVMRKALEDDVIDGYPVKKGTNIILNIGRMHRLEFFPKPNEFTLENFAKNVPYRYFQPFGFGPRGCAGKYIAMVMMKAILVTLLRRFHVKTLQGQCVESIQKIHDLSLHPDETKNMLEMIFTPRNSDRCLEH
# Sequence of human Casein Kinase 1-delta (CK1D), CSNK1D (gene 1453) (P48730 whole entry, looked up): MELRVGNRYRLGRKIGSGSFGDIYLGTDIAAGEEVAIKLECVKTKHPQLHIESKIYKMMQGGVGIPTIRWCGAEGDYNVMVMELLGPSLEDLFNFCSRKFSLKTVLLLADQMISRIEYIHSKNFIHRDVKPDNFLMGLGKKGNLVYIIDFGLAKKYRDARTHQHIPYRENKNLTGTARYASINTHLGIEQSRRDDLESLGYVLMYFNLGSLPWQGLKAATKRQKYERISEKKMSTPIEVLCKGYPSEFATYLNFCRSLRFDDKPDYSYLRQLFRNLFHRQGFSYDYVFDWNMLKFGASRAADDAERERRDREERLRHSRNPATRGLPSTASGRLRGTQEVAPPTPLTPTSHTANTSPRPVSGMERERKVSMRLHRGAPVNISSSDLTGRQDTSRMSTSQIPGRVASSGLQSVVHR
smiles,measurement,setting,value
C1N2CN3CN1CN(C2)C3,outcome,[1],inactive
same,outcome,[2],inactive
CCCN(C1CCN(C(=O)C2CCNCC2)CC1)[C@@H]1CCc2ccc(OC)cc2C1,outcome,[1],inactive
same,outcome,[2],inactive
COC(=O)c1c(Cl)c(Cl)c(C(=O)OC)c(Cl)c1Cl,outcome,[1],inactive
same,outcome,[2],inactive
same,AC50,[3],8.47 µM (active)
CC(C)c1cccc(C(C)C)c1N1C(=O)c2ccc(O)cc2C1=O,AC50,[1],20 µM (active)
same,AC50,[2],19.3 µM (active)
same,outcome,[4],inactive
same,AC50,[5],4.78 µM (active)
same,AC50,[6],13.6 µM (active)
same,AC50,[7],5.11 µM (active)
same,outcome,[8],inactive
same,outcome,[9],inactive
same,outcome,[10],inactive
CN(C)c1ccc(N=NS(=O)(=O)O)cc1,AC50,[1],19 µM (active)
same,outcome,[2],inactive
same,AC50,[11],12 µM (active)
same,outcome,[12],inactive
same,outcome,[13],inactive
Fc1ccccc1[C@@H](F)COC1CCC(Nc2ncnc3[nH]ncc23)CC1 (stereo partly specified),AC50,[1],26.8 µM (active)
same,AC50,[2],25.4 µM (active)
same,outcome,[14],inactive
O=C(O)c1cc(N=Nc2ccc(S(=O)(=O)Nc3ccccn3)cc2)ccc1O,outcome,[1],inactive
same,outcome,[2],inactive
same,outcome,[14],inactive
same,outcome,[8],inactive
same,outcome,[9],inactive
same,outcome,CDK2 (gene 1017),inactive
CCc1cc(SCc2sc(-c3ccc(C(F)(F)F)cc3)nc2CN2CCN(c3ccc(OC)cc3)CC2)ccc1OCC(=O)O,AC50,[1],9.97 µM (active)
same,AC50,[2],14.2 µM (active)
same,outcome,[14],inactive
same,outcome,[5],inactive
same,outcome,[6],inactive
same,AC50,[15],2.35 µM (active)
same,outcome,[12],inactive
Nc1ccc(Nc2ccccc2)cc1,AC50,[1],14 µM (active)
same,outcome,[2],inactive
same,AC50,[16],4.35 µM (active)
same,AC50,[3],15.1 µM (active)
same,AC50,[4],13.8 µM (active)
same,AC50,[5],16.1 µM (active)
same,AC50,[6],7.5 µM (active)
same,AC50,[7],6.51 µM (active)
same,outcome,[15],inactive
same,outcome,[12],inactive
Oc1ccc2c(c1)-c1ccccc1C2,outcome,[1],inactive
same,AC50,[2],20 µM (active)
same,AC50,[14],6.18 µM (active)
same,AC50,[3],0.691 µM (active)
same,AC50,[5],3.72 µM (active)
same,outcome,[6],inactive
same,AC50,[7],5.99 µM (active)
same,AC50,[15],36.1 µM (active)
CC(C)=CCCC(C)CCO (stereo unspecified),outcome,[1],inactive
same,outcome,[2],inactive
same,outcome,[14],inactive
same,outcome,[7],inactive
Nc1cccc(N)c1,outcome,[1],inactive
same,outcome,[2],inactive
Cc1c(-c2cccnc2)c2ccccc2n1CCCCC(=O)O,AC50,[1],20 µM (active)
same,outcome,[2],inactive
same,AC50,[14],4.39 µM (active)
same,AC50,[3],13.9 µM (active)
same,outcome,[17],inactive

# From PubChem BioAssay (EPA / NIEHS)
